{
  "source": "PubChem BioAssay AID463173",
  "about": "(ICCB-Longwood Screening Facility, Harvard Medical School, 2010)",
  "note": "Among all 52,000 compounds or so, about 4,300 (8.3%) were called active. This excerpt belongs to a sample that is enriched for actives. A number with no mark means an inactive call. Rule as the data show it: active = survival mostly below about 52% (no sharp cut-off); inactive = mostly above about 56%.",
  "data": [
    {"system": "DeltatarO mutant", "assay": "S. aureus survival, RN4220 and DeltatarO strains – OD600, teichoic acid synthesis inhibitors, primary screen (AID 463173)", "details": "S. aureus RN4220 wild type/DeltatarO growth, OD600, 18 h, stronger effect = lower value, screened at 18.75 µg/mL (by protocol)", "values": [
      {"compound": "COc1ccc(NC(=O)CCc2c(C)nn(-c3ccc(N4CCCCC4)nn3)c2C)cc1Cl", "survival": "87%"},
      {"compound": "O=S(=O)(NCc1csc(-c2ccccc2)n1)c1cccc(F)c1", "survival": "79%"},
      {"compound": "CCOC(=O)c1c(-c2ccccc2)oc2ccc(N(C(C)=O)S(=O)(=O)c3cc(C)ccc3C)cc12", "survival": "54%"},
      {"compound": "COc1ccc(-c2ccc(CCC(=O)O)n2CC(=O)Nc2cccc(C(F)(F)F)c2)cc1", "survival": "54% (active)"},
      {"compound": "COc1ccc(-c2cc(-c3ccc(F)cc3)nc3c2COc2ccc(F)cc2-3)cc1", "survival": "65%"},
      {"compound": "Cc1ccc(NC(=O)CN2C(=O)COc3ccc(S(=O)(=O)N4CCOCC4)cc32)cc1N(C)C", "survival": "99%"},
      {"compound": "COCCNC(=O)C1CCN(C(=O)c2cc3sccc3n2Cc2ccc(Cl)cc2)CC1", "survival": "110%"},
      {"compound": "CCOC(=O)c1ccc(NC(=O)c2csc3c2CCCCC3)cc1", "survival": "39% (active)"},
      {"compound": "COC(=O)C1=C(c2ccccc2)c2ccccc2S(=O)(=O)N1CC(=O)Nc1ccc(F)c(F)c1", "survival": "40%"},
      {"compound": "CCOC(=O)Cc1csc(NC(=O)CSc2nc3c(C)c(C)ccc3cc2C#N)n1", "survival": "78%"},
      {"compound": "CC(C)(C)OC(=O)N1CCC(c2c(C(=O)NCc3ccco3)cnn2-c2ccc(F)cc2)CC1", "survival": "88%"},
      {"compound": "Cc1cc(C)cc(NC(=O)c2cc(S(=O)(=O)N3CCCC3)ccc2F)c1", "survival": "92%"},
      {"compound": "Cc1ccc(-c2cc3c(N4CCN(c5cc(C)ccc5C)CC4)nccn3n2)cc1", "survival": "68%"},
      {"compound": "Cc1ccc2c(=O)cc(C(=O)NCc3ccccc3)oc2c1", "survival": "39% (active)"},
      {"compound": "COC(=O)c1sc(-c2ccccc2)cc1NC(=O)Nc1ccc(Cl)cc1", "survival": "11% (active)"},
      {"compound": "Cc1cccc2sc(N(Cc3cccnc3)C(=O)Cc3ccccc3)nc12", "survival": "81%"},
      {"compound": "COc1ccc(NC(=O)Cn2c(CCC(=O)O)ccc2-c2ccccc2)cc1Cl", "survival": "61%"},
      {"compound": "Cc1ccc(CNC(=O)CCCN2C(=O)CCn3nc(-c4cn(C)c5ccccc45)cc32)cc1", "survival": "87%"},
      {"compound": "COC(=O)C(C)(C)Sc1nnc2c(n1)[nH]c1c(C)cc(C)cc12", "survival": "55%"},
      {"compound": "COc1ccc(Cn2cc(C(=O)c3ccc(C)cc3)c(=O)c3cc(OC)c(OC)cc32)cc1", "survival": "93%"},
      {"compound": "CCc1cccc(NC(c2ccccc2)c2nnc(-c3ccccc3F)o2)c1", "note": "(stereo unspecified)", "survival": "11% (active)"},
      {"compound": "CCC1CCCCN1CCCNC(=O)c1cc2c(Cl)nc3ccccc3c2s1", "note": "(stereo unspecified)", "survival": "101%"},
      {"compound": "COc1ccc(NC(=O)c2ccc3c(=O)n4nc(Nc5cc(C)ccc5C)sc4nc3c2)cc1", "survival": "116%"},
      {"compound": "CCNC(=O)CCSc1nnc(-c2ccc(O)cc2)o1", "survival": "95%"},
      {"compound": "CCc1nnc2c3ccccc3nc(Nc3cc(C)cc(C)c3)n12", "survival": "26% (active)"},
      {"compound": "O=C(NCCc1ccc(Cl)cc1)c1ccc(CSCc2ccc(Cl)cc2)o1", "survival": "83%"},
      {"compound": "COCCN1Cc2cc3cc4c(cc3nc2SC1=Nc1cccc(OC)c1)OCO4", "survival": "87%"},
      {"compound": "Cc1nc(-c2ccc(Cl)cc2)sc1CCNC(=O)C(=O)Nc1ccccc1C#N", "survival": "80%"},
      {"compound": "Cc1ccccc1CNC(=O)c1cc2cc(S(=O)(=O)N3CCCCC3)ccc2n1C", "survival": "102%"},
      {"compound": "O=C(CC(c1ccccc1)c1ccccc1)N1CCN(c2ccccn2)CC1", "survival": "72%"},
      {"compound": "CCN(CC)C(=O)c1sc2c(c1C)c(=O)n(-c1ccc(C)c(C)c1)c(=O)n2Cc1cc(=O)n2ccccc2n1", "survival": "84%"},
      {"compound": "Cc1cccc(C)c1NC(=O)c1ccc2c(c1)nnn2C1CCCC1", "survival": "-5% (active)"},
      {"compound": "O=C(NC(=S)NCc1ccccc1)c1ccco1", "survival": "71%"},
      {"compound": "CCn1cc2nc(SCc3ccccc3)n(Cc3ccc(C)cc3)c(=O)c2n1", "survival": "93%"},
      {"compound": "Cc1ccc(CCNC(=O)c2cc3sccc3n2Cc2ccc(F)cc2)cc1", "survival": "87%"},
      {"compound": "CCNc1nc(NCC)nc(N(C#N)CC)n1", "survival": "62%"},
      {"compound": "COc1ccc(-n2nnc(-c3nsc(NC(=O)c4cccc(C)c4)n3)c2C)cc1OC", "survival": "88%"},
      {"compound": "O=C(Cn1cc(C(=O)c2ccco2)c2ccccc21)Nc1ccc(Br)cc1", "survival": "88%"},
      {"compound": "Cc1cc(C)cc(NC(=O)N2CCC(N3CCN(Cc4ccccc4)C(=O)C3=O)CC2)c1", "survival": "77%"},
      {"compound": "O=C(Nc1cccc(Cl)c1)C1CCCN(c2ncnc3c2nc2n3CCCCC2)C1", "note": "(stereo unspecified)", "survival": "17% (active)"},
      {"compound": "O=C(Nc1cc(-c2nc3ccccc3o2)ccc1Cl)c1cc([N+](=O)[O-])ccc1N1CCOCC1", "survival": "57%"},
      {"compound": "COc1ccc(-c2nc(C)c(CCNC(=O)c3cc(OC)c(OC)c(OC)c3)s2)cc1OC", "survival": "64%"},
      {"compound": "CCn1c(=O)c(C(=O)Nc2ccc(Cl)cn2)c(O)c2ccccc21", "survival": "95%"},
      {"compound": "COc1ccc(NS(=O)(=O)c2cc(-c3onc(C)c3C)ccc2C)c(OC)c1", "survival": "89%"},
      {"compound": "Cc1ccc(S(=O)(=O)N2CC=C(c3ccc(F)cc3)CC2)cc1", "survival": "87%"},
      {"compound": "CCc1ccccc1NC(=O)c1noc2c1CC(C(C)(C)C)CC2", "note": "(stereo unspecified)", "survival": "-6% (active)"},
      {"compound": "CCOc1ccc(CCNC(=O)c2sc3nc4n(c(=O)c3c2C)CCCC4)cc1", "survival": "75%"},
      {"compound": "CCCNC(=O)c1c2c(nc3ccccc13)C(=O)N(C1CCCCC1)C2", "survival": "75%"},
      {"compound": "O=S(=O)(Nc1cccc(-c2ccc(N3CCCCCC3)nn2)c1)c1ccc(F)cc1", "survival": "79%"},
      {"compound": "CCN(CC)CCNC(=O)C(=O)NCC(c1cccnc1)N1CCN(c2ccccc2)CC1", "note": "(stereo unspecified)", "survival": "100%"},
      {"compound": "C/C(=N\\NC(=O)CNc1ccccc1)c1ccccc1", "survival": "85%"},
      {"compound": "COc1ccc2c(c1)-c1nc(NC(=O)c3ccc(C)cc3)sc1CC2", "survival": "5% (active)"},
      {"compound": "CCOc1cc(/C=C(\\C#N)C(=O)Nc2ccc(OC)cc2)ccc1OCc1cc(=O)n2nc(CC)sc2n1", "survival": "55% (active)"},
      {"compound": "O=C(Nc1nc2c(F)cc(F)cc2s1)c1ccc(S(=O)(=O)N2CCc3ccccc32)cc1", "survival": "115%"},
      {"compound": "O=S1(=O)c2ccccc2-c2cc(Br)ccc21", "survival": "79%"},
      {"compound": "Cc1ccc(S(=O)(=O)NCc2nc(-c3cccc(C)c3)no2)cc1", "survival": "100%"},
      {"compound": "Cc1ccc2nc(-c3cccs3)c(Nc3c(C)cccc3C)n2c1", "survival": "35% (active)"},
      {"compound": "CCOC(=O)c1ccc(N2C(=O)c3n[nH]c(-c4ccco4)c3C2c2ccc(OC)cc2OC)cc1", "note": "(stereo unspecified)", "survival": "89%"},
      {"compound": "CCc1cccc(C)c1NC(=O)CN1C(=O)c2c(c3ccccc3n2C)C1c1ccc(OC)cc1", "note": "(stereo unspecified)", "survival": "83%"},
      {"compound": "COc1ccc(OCc2ccc(-c3nc(C#N)c(N4CCN(C)CC4)o3)o2)cc1", "survival": "52%"},
      {"compound": "Cc1nc2nc(SCC(=O)NCc3ccccc3)nn2c(C)c1Cc1ccccc1", "survival": "8% (active)"},
      {"compound": "Cc1cc(C)n2nc(-c3ccc(Cl)cc3)nc2n1", "survival": "76%"},
      {"compound": "Cc1ccccc1Nc1c(-c2ccc(N3CCOCC3)cc2)nc2ccc(Br)cn12", "survival": "74%"},
      {"compound": "Cc1ccc(C(=O)N(Cc2ccco2)Cc2sccc2C)cc1", "survival": "44%"},
      {"compound": "CCCCc1ccc(NC(=O)CSc2nc3ccccc3nc2N2CCCCC2)cc1", "survival": "30% (active)"},
      {"compound": "CCc1ccc(CNC(=O)c2ccc3c(c2)nc2n3CCCCC2)cc1", "survival": "79%"},
      {"compound": "O=C(Nc1onc2c1CCCC2)c1ccc(Cl)cc1", "survival": "77%"},
      {"compound": "CC(=O)c1ccc(C(=O)N(Cc2cccnc2)c2nc3c(Cl)cccc3s2)cc1", "survival": "91%"},
      {"compound": "COc1ccc2oc(=O)c(-c3nc(-c4ccc(C)c(C)c4)cs3)cc2c1", "survival": "91%"},
      {"compound": "Cc1ccccc1Cn1c(C)c(CNCc2ccccc2)c(C(=O)O)c1C", "survival": "84%"},
      {"compound": "CCCCN(CC)CCNC(=O)Cn1cnc2sc(C)c(S(=O)(=O)N3CCC(C)CC3)c2c1=O", "survival": "69%"},
      {"compound": "COC(=O)c1ccccc1NC(=S)N(Cc1ccco1)Cc1cc2cc(C)ccc2[nH]c1=O", "survival": "94%"},
      {"compound": "COc1cc(C2c3c(-c4ccccc4O)n[nH]c3C(=O)N2Cc2ccco2)ccc1OCC(C)C", "note": "(stereo unspecified)", "survival": "7% (active)"},
      {"compound": "O=C(CCC1N=C2c3ccccc3N=C(SCC(=O)Nc3ccccc3F)N2C1=O)NCc1cccs1", "note": "(stereo unspecified)", "survival": "96%"},
      {"compound": "COc1ccc(CCNC(=O)CN(c2ccccc2)S(=O)(=O)N(C)C)cc1OC", "survival": "62%"},
      {"compound": "COc1ccc(OC)c(CNS(=O)(=O)c2ccc3[nH]c4c(c3c2)CCCCC4)c1", "survival": "79%"},
      {"compound": "O=C1CNC(=O)N1Cc1ccc(F)cc1", "survival": "108%"},
      {"compound": "O=C(C1CC1)N1CCN(c2nc3ccc(F)cc3s2)CC1", "survival": "117%"},
      {"compound": "Cc1cc2nnc(SCc3ccc(F)cc3)n2c2ccccc12", "survival": "-1% (active)"},
      {"compound": "COc1ccccc1NC(=O)c1sc2ncn(Cc3ccccc3Cl)c(=O)c2c1C", "survival": "99%"},
      {"compound": "Cc1ccc(C(=O)NC2(C(F)(F)F)C(=O)Nc3c2c(=O)[nH]c(=O)n3CCc2ccccc2)cc1", "note": "(stereo unspecified)", "survival": "74%"},
      {"compound": "COc1ccc(OC)c(C2CC(=O)Nc3c2c(=O)[nH]c2nc4ccccc4n32)c1", "note": "(stereo unspecified)", "survival": "164%"},
      {"compound": "COc1ccc(NC(=O)CCNS(=O)(=O)c2cccc3nonc23)cc1", "survival": "50% (active)"},
      {"compound": "CCOc1ccc(S(=O)(=O)NCC(c2ccc(N(C)C)cc2)N2CCCC2)cc1", "note": "(stereo unspecified)", "survival": "107%"},
      {"compound": "CCn1nc(-c2ccccc2)c(-c2ccccc2)c(C(=O)Nc2nc(C)c(C(C)=O)s2)c1=O", "survival": "53%"},
      {"compound": "CCn1c(=O)c(C(=O)Nc2ccc(C(C)=O)cc2)nc2ccccc21", "survival": "81%"},
      {"compound": "O=C(/C=C/c1ccccc1)Nc1nc2n(n1)C(c1ccc(Cl)cc1)C=C(c1ccccc1)N2", "note": "(stereo unspecified)", "survival": "38% (active)"},
      {"compound": "COC(=O)c1c(NC(=O)CCCOc2ccc(C)cc2)sc2c1C(C(=O)OC)CC2", "note": "(stereo unspecified)", "survival": "44%"},
      {"compound": "O=C(CSc1nc2c([nH]c3ccccc32)c(=O)n1-c1cccc(Cl)c1)N1CCc2ccccc21", "survival": "73%"},
      {"compound": "COc1cc2c(=O)n(CCC(=O)NCC3CCCO3)c(=O)n(CC(=O)Nc3ccc(C)cc3)c2cc1OC", "note": "(stereo unspecified)", "survival": "92%"},
      {"compound": "CCOC(=O)c1cnc2cc(C(F)(F)F)ccc2c1N1CCN(c2ccc(F)cc2)CC1", "survival": "57%"}
    ]}
  ]
}
